Compounds with a hit are over-represented: about 9.4% of the library has one in this group of screens.
ELG1 repair inh = inhibitors of ELG1-dependent DNA repair in HEK293T cells. Potency, µM (highest dose often 46.1 µM), for the others: at the top dose activity change, negative = inhibition, hits mostly inhibitors. actives 2.3% (n = 330,000). AID 504467. HEK293T ELG1-luciferase reporter, luminescence, 16 h; DNA damage induced by 5-fluorouridine; note: % is set by controls: 0 for no effect and ±100 for the full control effect; nearly all actives have a fitted effect of over 55% in size
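DMSO vehicle served as the neutral condition. Each well held 2,000 cells given 5-fluorouridine plus compound; after 16 hr at 37 °C/5% CO2, ONE-Glo was added and luciferase measured 30 min later.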
NPC1 promoter act = NPC1 promoter activation; Huh7 NPC1 promoter luciferase reporter, 24 h; Potency, µM (doses to about 9.22 µM), without a hit: at the highest dose activation, usual class: activators; actives 2.4% (n = 320,000); note: % of control where 0% means no effect; nearly all actives have a fitted effect of over 60% in size
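Stable NPC1-promoter luciferase Huh7 line; cpd (DMSO) 24 h, 37 °C, 5% CO2; Amplite luciferase reagent 10 min RT; luminescence readout. qHTS format.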
Rab9 prom act = Rab9 promoter activation | AID 485297 | Potency, µM (titrated, usually from 9.22 µM), for inactives: at the highest dose activation, negative = inhibition, usual class: activators | actives 2.8% (n = 320,000) | Huh7 Rab9 promoter-luciferase reporter, luminescence, 24 h; note: % of control where 0% means no effect; nearly all actives have a fitted effect of over 60% in size
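Luciferase signal after 10 min detection reagent at ambient indicates Rab9 promoter upregulation; stably transfected Huh7 cells were treated 24 h with compound in DMSO at 37 °C, 5% CO2.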
SMN2 splice enh = increases expression of the SMN2 splice variant. HEK293 SMN2-luciferase splicing reporter, luminescence, 30-36 h. Potency, µM (highest dose often 46.1 µM), inactives show at the top dose activity change, positive = activation, hits mostly activators. actives 2.8% (n = 210,000). AID 1458; note: % of control where 0% means no effect; nearly all actives have a fitted effect of over 55% in size
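HEK293 cells carry an SMN2 minigene-luciferase reporter in which exon 7 inclusion puts luciferase in frame. Cells were seeded at 2000 cells/well, attached for 10-12 hours, then exposed to compounds for 30-36 hours at 37C before ONE-Glo luminescence.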
FLuc counter = firefly luciferase modulation, counter-screen for miR-21 project; P08659; purified FLuc, Km substrates, luminescence inhibition; Potency, µM (series often up to 57.5 µM), inactives show at the highest dose activity change, negative = inhibition, actives largely listed as inhibitors; actives 6.9% (n = 360,000); AID 588342;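 note: plate controls were vehicle for no effect and reference inhibitor for full effect; nearly all actives have a fitted effect of over 55% in size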
Target sequence (P08659 whole entry, looked up): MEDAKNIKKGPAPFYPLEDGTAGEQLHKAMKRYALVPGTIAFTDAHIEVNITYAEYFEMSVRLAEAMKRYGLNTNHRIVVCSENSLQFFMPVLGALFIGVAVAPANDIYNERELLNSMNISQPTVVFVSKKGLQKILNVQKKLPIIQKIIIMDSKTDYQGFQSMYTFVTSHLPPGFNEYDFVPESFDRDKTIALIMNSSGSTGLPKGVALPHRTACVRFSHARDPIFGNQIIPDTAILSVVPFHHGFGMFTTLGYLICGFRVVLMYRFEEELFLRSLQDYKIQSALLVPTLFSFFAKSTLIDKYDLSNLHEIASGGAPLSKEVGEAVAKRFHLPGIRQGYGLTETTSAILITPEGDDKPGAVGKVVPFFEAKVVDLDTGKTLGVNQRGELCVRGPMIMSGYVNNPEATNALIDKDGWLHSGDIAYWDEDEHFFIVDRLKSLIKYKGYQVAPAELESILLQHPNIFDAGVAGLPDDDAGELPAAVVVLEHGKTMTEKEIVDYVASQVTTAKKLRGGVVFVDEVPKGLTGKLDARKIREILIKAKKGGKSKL
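Purified P. pyralis luciferase, 10 nM final, with Km-level 10 uM D-luciferin and 10 uM ATP in 50 mM Tris acetate pH 7.5, 10 mM Mg acetate, 0.01% Tween-20, 0.05% BSA; 6-point qHTS titration about 60 µM downward; luminescence read.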
ELG1 genotoxic = induces genotoxicity in HEK293T cells with luciferase-tagged ELG1; HEK293T ELG1-luciferase reporter, luminescence, 16 h; Potency, µM (highest dose often 46 µM), for the others: at the top dose activity change, positive = activation, hits mostly activators; actives 1.3% (n = 330,000); AID 504466; note: % of control where 0% means no effect; nearly all actives have a fitted effect of over 60% in size
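Quantitative HTS format in 1536-well plates. HEK293T ELG1-luciferase reporter cells receive test compound and are incubated 16 hr at 37 °C, 5% CO2; ONE-Glo added, 30 min room temperature, then luminescence read.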
* hit, by the source's call; ? = inconclusive; nt = no result given; [ ] = remark or other dose. Calls come from the whole dose curve; as a rule, active = well fitted curve in the direction sought with a large enough effect; inconclusive = small, poorly fitted or top-dose-only effect, or another doubt; inactive = no such curve, though single readings can be large; an effect the other way counts as inactive or inconclusive. Potency is the fitted concentration of half-maximal effect.

SMILES | ELG1 repair inh | NPC1 promoter act | Rab9 prom act | SMN2 splice enh | FLuc counter | ELG1 genotoxic
Cc1[nH]n(-c2ccccc2)c(=O)c1/C=N/Nc1nncc(-c2ccccc2)n1 | ? | -14% | -36% | -83% | 13µM* | ?
CN(C)S(=O)(=O)c1cccc(NC(=S)NC23CC4CC(CC(C4)C2)C3)c1 | -16% | -1% | -1% | nt | 2% | -17%
Cc1cc(O)ccc1Nc1nc(-c2sc(N)nc2C)cs1 | -24% | 1% | -8% | -7% | ? | 1%
Cc1ccc(/C(N)=N/OC(=O)Oc2ccccc2)cc1 | 25% | -1% | 1% | -5% | ? | 2%
COc1ncnc2c1cnn2-c1ccccc1 | nt | nt | nt | 5% | ? | nt
O=C(C1CCN(S(=O)(=O)c2cccnc2)CC1)N1CCN(c2ccc(Cl)cc2)CC1 | 2.9µM* | -10% | -22% | nt | 1% | -6%
Cc1cc(C)c2c(CN3CCC(C)CC3)cc(=O)oc2c1 | ? | ? | ? | nt | 15µM* | ?
O=C(O)CCC(=O)Nc1ccc(N2CCCCCC2)cc1 | ? | 10% | -4% | ? | 19µM* | 0%
Cc1nc2c(C(=O)Nc3ccc(N4CCCC(O)C4)cc3)snc2c(=O)[nH]1 (centres undefined) | ? | 17% | 2% | nt | 3µM* | 12%
Cc1c(NC(=O)Nc2ccc(Br)cc2F)sc2nc3n(c(=O)c12)CCC(C)CC3 (centres undefined) | nt | nt | nt | -5% | 7% | nt
Cc1ccc(/C=N/Nc2ccc(F)cc2F)s1 | ? | 1.6µM* | ? | nt | 13µM* | ?
COC(=O)C1=C(C)N(Cc2ccccc2)C(=NCc2ccco2)N[C@H]1c1ccc(Br)cc1 | nt | nt | nt | nt | 7% | nt
Fc1cccc(F)c1/C=C/c1ccc2ccccc2n1 | ? | ? | 4µM* | nt | 0.27µM* | 0.58µM*
CC(=O)N1CCCc2cc(S(=O)(=O)N(C)CC(=O)Nc3cccc(C)c3C)ccc21 | nt | nt | nt | nt | -8% | nt
CC(=O)Oc1ccc(C(=O)Nc2nnc(C)s2)cc1 | ? | 25% | 21% | 26% | 21µM* | ?
Cc1noc(NC(=O)c2ccccc2)c1C#N | 8% | 8% | -4% | -24% | -2% | 4%
S=c1nc(Cc2ccccc2)[nH]c2ccccc12 | ? | 0% | -2% | nt | -1% | 8%
COc1cc(C(=O)Nc2ccc3nc(N4CCN(C)CC4)cc(C)c3c2)cc(OC)c1OC | ? | 5% | -1% | nt | 24µM* | 11%
COc1ccc(NC(c2ccccc2)c2ccncc2)cc1 (centres undefined) | 26µM* | -11% | -6% | nt | 1% | -1%
CCCN1CCN(c2ncc3c(n2)CCN(Cc2ccc(OC)c(OC)c2OC)C3)CC1 | nt | nt | nt | nt | -1% | nt
CC(C(=O)N1CCCCC1)n1sc2ccccc2c1=O (centres undefined) | ? | ? | ? | ? | 24µM* | ?
COc1ccc(NC(=O)c2cccc(S(=O)(=O)NCc3ccco3)c2)c(OC)c1 | -24% | 2% | -3% | nt | 4% | 6%
CCCn1nc(NC(=O)c2ccco2)c2cc3cc(C)ccc3nc21 | ? | 16% | 10% | nt | ? | -8%
COc1ccc2c(c1)CC(C(=O)Nc1cc(Cl)ccc1C)CO2 (centres undefined) | nt | nt | nt | nt | -2% | nt
CCCOc1cccc(-c2cc(-c3n[nH]c(=S)n3CC)c3ccccc3n2)c1 | -16% | -2% | -2% | -13% | 17µM* | -3%
SMILES | ELG1 repair inh | NPC1 promoter act | Rab9 prom act | SMN2 splice enh | FLuc counter | ELG1 genotoxic
O=C(CCCn1ccc2cc(S(=O)(=O)N3CCCC3)ccc21)NCc1ccc(Cl)cc1 | nt | nt | nt | nt | -18% | nt
CN(c1nc(-c2ccc(Br)cc2)cs1)C1CCS(=O)(=O)C1 (centres undefined) | 18% | ? | ? | 18% | 24µM* | 5%
O=[N+]([O-])c1ccc(-c2cnc3ccccc3n2)cc1 | ? | 3.2µM* | ? | nt | ? | ?
O=C(O)C[C@H](S)C(=O)O | nt | nt | nt | 7%[9.22 µM] | nt | nt
Nc1nc2c(ncn2C2OC(COC(=O)c3ccccc3)C(OC(=O)c3ccccc3)C2OC(=O)c2ccccc2)c(=O)[nH]1 (centres undefined) | nt | nt | nt | -5% | nt | nt
CCOC(=O)c1c(NC(=O)CSc2cn(CCNC(=O)c3c(F)cccc3F)c3ccccc23)sc2c1CCC2 | nt | nt | nt | -5% | 3% | nt
COc1cccc(-c2ccc(SCC(=O)N3CCc4ccccc43)nn2)c1 | -4% | -1% | -3% | 25% | 21µM* | 1%
Cc1ccsc1C(=O)OCC(=O)N1CCc2ccccc2C1 | ? | 2.8µM* | 0.79µM* | 25µM* | 8.5µM* | ?
COc1ccc(C(=O)n2nc(-c3ccco3)nc2NCc2cccs2)cc1OC | nt | nt | nt | 13% | ? | nt
Cc1ccc(NC(=O)C(=O)c2ccc(C)cc2)cc1 | ? | 0.63µM* | 2.8µM* | nt | 1.9µM* | 4.6µM*
CC(=O)c1c(C)[nH]c(C(=O)CSc2ccc(F)cc2)c1C | ? | ? | 17% | nt | 13µM* | 6%
COc1ccc(Cl)cc1NC(=O)C1CCCO1 (centres undefined) | 8% | -2% | 3% | nt | 2% | 5%
CCC1Sc2ccc(S(=O)(=O)CCC(=O)NCc3ccco3)cc2NC1=O (centres undefined) | 11% | -28% | -24% | nt | 2% | -3%[9.26 µM]
COc1ccc2c(c1)c1c(c(=O)n(-c3cc(Cl)ccc3C)c(=O)n1CC(=O)N1CCCC1)n2C | nt | nt | nt | nt | -3% | nt
Cc1ccc(C(=O)Nc2ccccc2C(=O)NC(CC(=O)O)C(=O)O)cc1 (centres undefined) | ? | 17% | 12% | -1% | 15µM* | 5%
N#CC1(c2nc3ccccc3[nH]2)CC1c1ccc2c(c1)OCO2 (centres undefined) | -5% | 1% | 0% | 11% | 19µM* | 3%
CSc1ccc(Cl)c(C(=O)N2CCOc3ccccc32)c1 | 9.2µM* | 2% | 2% | nt | 5% | -7%
CCOc1ccc(-c2cc3cc(OC)c(OC)cc3c(C)n2)cc1 | ? | 0% | 2% | -14% | -1% | 25%
O=C(CSc1nc(-c2ccccc2)[nH]c1-c1ccccc1)Nc1ccc2c(c1)OCO2 | nt | nt | nt | 24% | -14% | nt
O=C(c1cc(-c2ccc(Br)cc2)n[nH]1)N1CCN(S(=O)(=O)c2ccc(Br)s2)CC1 | nt | nt | nt | nt | -7% | nt
CCCOc1ccc(NC(=O)CC2C(=O)N(c3cccc(OC)c3)C(=O)N2CCc2ccncc2)cc1 (centres undefined) | nt | nt | nt | nt | 5% | nt
Fc1cccc(CNc2ncnc3ccc(-c4ccccc4Cl)cc23)c1 | nt | -7% | -2% | nt | ? | nt
C/C(=N\Nc1ncc(Cl)cc1Cl)c1ccc(C#N)cc1 | 14% | -5% | -5% | -9% | 3% | 0%
O=C(COc1ccccc1C(=O)Nc1ccccc1)c1ccc(Br)cc1 | ? | -5% | -6% | -8% | 1% | -7%
Cn1c(=O)c2c(nc(NCc3ccccc3)n2Cc2ccc(Cl)c(Cl)c2)n(C)c1=O | nt | nt | nt | -5% | 0% | nt

Assay outcomes (PubChem)
